Test results reported in publication PMC7862700, “An all-to-all approach to the identification of sequence-specific readers for epigenetic DNA modifications on cytosine”.

Key:
Experiment in all cases: DAPPL (digital affinity profiling via proximity ligation, sequencing); 10 mM Tris-HCl pH 7.5, 50 mM NaCl, 1 mM DTT, 4% glycerol, room temperature, 30 min; GST-TFs on glutathione beads, 16-mer random dsDNA library, 0.1% formaldehyde crosslink after washing; high values mean tight binding
FEV = biological target: T1, FEV (Homo sapiens, UniProt Q99581 1-238); conditions: protein: recombinant; tags: N-terminal GST; dsDNA, one strand shown
T1 sequence: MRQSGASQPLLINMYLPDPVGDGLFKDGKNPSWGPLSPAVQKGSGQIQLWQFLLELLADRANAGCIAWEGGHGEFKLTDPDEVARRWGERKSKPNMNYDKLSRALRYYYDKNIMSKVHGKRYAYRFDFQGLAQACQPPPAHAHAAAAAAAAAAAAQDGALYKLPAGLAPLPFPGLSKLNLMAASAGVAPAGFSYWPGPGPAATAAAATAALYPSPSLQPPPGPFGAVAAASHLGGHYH
In short: (§1)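 Pools of DNA-barcoded human transcription factors, expressed in yeast as GST fusions on glutathione beads and combined with a tag-only sample, were incubated with 200 nmole of a 16-mer random double-stranded DNA library. Incubation took 30 min at room temperature in Tris/NaCl/DTT/glycerol buffer and was followed by washing, 0.1% formaldehyde crosslinking, proximity ligation (BsaI/T4 ligase, 1 h, 37 °C), PCR amplification and sequencing on an Illumina NextSeq500. Binding signal is the ratio of a hexamer's read frequency for a factor to its frequency for the tag-only sample.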

ETV5 = ETV5 (Homo sapiens, UniProt P41161 1-510); conditions: protein: recombinant; tags: N-terminal GST; dsDNA, one strand shown
In short: as §1

HSF1 = HSF1 (Homo sapiens, UniProt Q00613 1-529); conditions: protein: recombinant; tags: N-terminal GST; chain copies: 3; dsDNA, one strand shown
In short: as §1

SPIC = biological target: T2, SPIC (Homo sapiens, UniProt Q8N5J4 1-248); conditions: protein: recombinant; tags: N-terminal GST; dsDNA, one strand shown
T2 sequence: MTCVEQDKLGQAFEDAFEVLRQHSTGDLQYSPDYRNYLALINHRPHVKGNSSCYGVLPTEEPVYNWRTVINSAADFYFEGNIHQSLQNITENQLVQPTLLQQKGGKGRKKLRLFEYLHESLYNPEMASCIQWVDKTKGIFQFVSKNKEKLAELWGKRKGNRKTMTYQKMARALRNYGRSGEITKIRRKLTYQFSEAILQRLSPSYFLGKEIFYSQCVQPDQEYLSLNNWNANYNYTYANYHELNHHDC
In short: as §1

ELF4 = ELF4 (Homo sapiens, UniProt Q99607 1-663); conditions: protein: recombinant; tags: N-terminal GST; dsDNA, one strand shown
In short: as §1

ELK4 = biological target: T3, ELK4 (Homo sapiens, UniProt P28324-2 1-405); conditions: protein: recombinant; tags: N-terminal GST; dsDNA, one strand shown
T3 sequence: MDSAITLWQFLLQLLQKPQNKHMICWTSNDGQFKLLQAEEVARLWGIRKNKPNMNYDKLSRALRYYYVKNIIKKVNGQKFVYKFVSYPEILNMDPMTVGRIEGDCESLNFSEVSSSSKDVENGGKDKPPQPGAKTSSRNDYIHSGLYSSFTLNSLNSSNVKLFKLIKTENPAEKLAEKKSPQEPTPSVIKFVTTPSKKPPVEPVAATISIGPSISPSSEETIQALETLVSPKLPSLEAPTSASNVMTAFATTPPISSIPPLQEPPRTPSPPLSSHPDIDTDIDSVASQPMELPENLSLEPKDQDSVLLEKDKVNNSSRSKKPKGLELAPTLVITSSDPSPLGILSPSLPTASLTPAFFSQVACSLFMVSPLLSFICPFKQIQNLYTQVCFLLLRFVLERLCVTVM
In short: as §1

ETV2 = biological target: T4, ETV2 (Homo sapiens, UniProt O00321 1-342); conditions: protein: recombinant; tags: N-terminal GST; dsDNA, one strand shown
T4 sequence: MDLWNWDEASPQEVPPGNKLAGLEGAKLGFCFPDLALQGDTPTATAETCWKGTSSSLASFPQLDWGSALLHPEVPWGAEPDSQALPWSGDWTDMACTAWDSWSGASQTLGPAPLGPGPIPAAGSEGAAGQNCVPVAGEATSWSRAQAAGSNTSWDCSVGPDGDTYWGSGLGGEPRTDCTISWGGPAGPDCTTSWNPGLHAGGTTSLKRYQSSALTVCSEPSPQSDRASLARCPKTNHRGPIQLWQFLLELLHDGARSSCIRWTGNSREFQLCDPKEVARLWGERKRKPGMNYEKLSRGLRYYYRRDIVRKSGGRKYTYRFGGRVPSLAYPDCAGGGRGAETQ
In short: as §1

ELF3 = biological target: T5, ELF3 (Homo sapiens, UniProt P78545 1-371); conditions: protein: recombinant; tags: N-terminal GST; dsDNA, one strand shown
T5 sequence: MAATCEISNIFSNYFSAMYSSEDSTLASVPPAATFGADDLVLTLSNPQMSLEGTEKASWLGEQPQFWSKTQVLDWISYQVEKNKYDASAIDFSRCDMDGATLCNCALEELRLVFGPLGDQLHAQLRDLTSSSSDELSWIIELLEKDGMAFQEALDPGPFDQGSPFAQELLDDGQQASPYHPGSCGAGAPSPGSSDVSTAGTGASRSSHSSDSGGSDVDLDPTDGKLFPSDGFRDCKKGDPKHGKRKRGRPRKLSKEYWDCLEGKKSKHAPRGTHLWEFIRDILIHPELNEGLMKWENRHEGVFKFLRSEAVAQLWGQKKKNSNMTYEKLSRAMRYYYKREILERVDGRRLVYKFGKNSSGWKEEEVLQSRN
In short: as §1

CRX = CRX (Homo sapiens, UniProt O43186 1-299); conditions: protein: recombinant; tags: N-terminal GST; dsDNA, one strand shown
In short: as §1

ETV1 = ETV1 (Homo sapiens, UniProt P50549 1-477); conditions: protein: recombinant; tags: N-terminal GST; dsDNA, one strand shown
In short: as §1

ETV5, sequence (P41161 whole entry): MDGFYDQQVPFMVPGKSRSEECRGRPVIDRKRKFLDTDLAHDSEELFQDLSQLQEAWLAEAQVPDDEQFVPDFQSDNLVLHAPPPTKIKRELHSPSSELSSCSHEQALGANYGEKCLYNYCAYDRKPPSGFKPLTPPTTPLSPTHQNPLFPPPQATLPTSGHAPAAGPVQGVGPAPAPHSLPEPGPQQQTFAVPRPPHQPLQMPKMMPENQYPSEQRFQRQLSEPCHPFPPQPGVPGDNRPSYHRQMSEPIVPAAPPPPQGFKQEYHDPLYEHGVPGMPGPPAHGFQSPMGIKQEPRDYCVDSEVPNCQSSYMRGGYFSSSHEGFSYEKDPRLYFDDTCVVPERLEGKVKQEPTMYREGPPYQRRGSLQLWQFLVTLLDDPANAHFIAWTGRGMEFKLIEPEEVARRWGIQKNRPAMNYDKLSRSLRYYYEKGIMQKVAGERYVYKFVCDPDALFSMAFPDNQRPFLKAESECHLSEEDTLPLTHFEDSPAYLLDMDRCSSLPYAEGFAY
ELF4, sequence (Q99607 whole entry): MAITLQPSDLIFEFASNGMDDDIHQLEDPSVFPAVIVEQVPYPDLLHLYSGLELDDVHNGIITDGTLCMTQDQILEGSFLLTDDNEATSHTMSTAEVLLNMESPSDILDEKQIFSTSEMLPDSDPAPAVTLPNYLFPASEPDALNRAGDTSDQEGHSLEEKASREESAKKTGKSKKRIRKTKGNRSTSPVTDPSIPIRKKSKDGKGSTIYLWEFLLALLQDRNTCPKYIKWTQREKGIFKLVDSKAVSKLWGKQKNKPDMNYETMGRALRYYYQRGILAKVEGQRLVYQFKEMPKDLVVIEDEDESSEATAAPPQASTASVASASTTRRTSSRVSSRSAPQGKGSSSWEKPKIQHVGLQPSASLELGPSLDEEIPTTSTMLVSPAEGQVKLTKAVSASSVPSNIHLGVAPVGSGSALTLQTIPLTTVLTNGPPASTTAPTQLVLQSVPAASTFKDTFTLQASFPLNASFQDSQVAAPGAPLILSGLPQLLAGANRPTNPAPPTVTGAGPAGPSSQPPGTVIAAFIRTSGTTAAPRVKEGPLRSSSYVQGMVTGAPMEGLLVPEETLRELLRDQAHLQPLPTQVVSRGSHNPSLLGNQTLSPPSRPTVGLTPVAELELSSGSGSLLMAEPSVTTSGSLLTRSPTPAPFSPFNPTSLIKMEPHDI
CRX, sequence (O43186 whole entry): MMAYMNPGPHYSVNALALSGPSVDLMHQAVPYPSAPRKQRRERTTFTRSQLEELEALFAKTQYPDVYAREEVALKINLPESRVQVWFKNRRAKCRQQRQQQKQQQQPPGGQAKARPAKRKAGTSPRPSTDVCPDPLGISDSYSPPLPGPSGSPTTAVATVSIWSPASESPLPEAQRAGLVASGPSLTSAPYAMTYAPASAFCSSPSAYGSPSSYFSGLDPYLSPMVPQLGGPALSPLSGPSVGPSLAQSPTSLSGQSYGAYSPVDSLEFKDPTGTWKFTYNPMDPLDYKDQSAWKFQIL
HSF1, sequence (Q00613 whole entry): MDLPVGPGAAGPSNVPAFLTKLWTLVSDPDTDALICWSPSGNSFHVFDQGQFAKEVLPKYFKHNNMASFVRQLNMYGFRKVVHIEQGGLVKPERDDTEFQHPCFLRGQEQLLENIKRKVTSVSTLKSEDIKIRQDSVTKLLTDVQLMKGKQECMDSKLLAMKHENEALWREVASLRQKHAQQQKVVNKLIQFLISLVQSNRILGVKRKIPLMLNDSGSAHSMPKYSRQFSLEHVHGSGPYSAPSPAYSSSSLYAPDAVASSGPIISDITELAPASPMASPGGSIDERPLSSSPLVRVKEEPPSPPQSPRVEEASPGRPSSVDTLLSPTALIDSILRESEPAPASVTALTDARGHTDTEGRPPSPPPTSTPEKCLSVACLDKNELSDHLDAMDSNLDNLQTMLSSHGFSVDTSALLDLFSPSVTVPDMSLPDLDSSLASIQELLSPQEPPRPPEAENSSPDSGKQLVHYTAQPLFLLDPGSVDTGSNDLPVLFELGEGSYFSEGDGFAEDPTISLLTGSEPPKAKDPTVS
ETV1, sequence (P50549 whole entry): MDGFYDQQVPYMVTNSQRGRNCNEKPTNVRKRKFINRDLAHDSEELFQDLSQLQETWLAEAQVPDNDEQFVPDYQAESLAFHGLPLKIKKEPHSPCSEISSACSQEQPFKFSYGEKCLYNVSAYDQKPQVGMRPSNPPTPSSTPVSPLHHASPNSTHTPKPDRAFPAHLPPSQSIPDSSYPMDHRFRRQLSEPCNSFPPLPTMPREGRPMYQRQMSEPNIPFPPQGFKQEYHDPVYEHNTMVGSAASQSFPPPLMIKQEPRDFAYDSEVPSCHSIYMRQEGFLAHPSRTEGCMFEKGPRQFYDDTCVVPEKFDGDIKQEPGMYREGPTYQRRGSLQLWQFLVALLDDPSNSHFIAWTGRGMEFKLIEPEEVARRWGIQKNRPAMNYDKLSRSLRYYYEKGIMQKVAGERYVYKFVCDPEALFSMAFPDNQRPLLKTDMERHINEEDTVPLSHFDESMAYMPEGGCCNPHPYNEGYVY

For ATGGAA, the binding signal (FEV) was 1.16 fold enrichment (6-mer frequency, TF over GST control), the binding signal (ETV5) was 1.16 fold enrichment (6-mer frequency, TF over GST control) and the binding signal (HSF1) was 1.86 fold enrichment (6-mer frequency, TF over GST control). The binding signal (SPIC) was 1.22 fold enrichment (6-mer frequency, TF over GST control), the binding signal (ELF4) was 1.19 fold enrichment (6-mer frequency, TF over GST control) and the binding signal (ELK4) was 1.13 fold enrichment (6-mer frequency, TF over GST control). The binding signal (ETV2) was 1.26 fold enrichment (6-mer frequency, TF over GST control), the binding signal (ELF3) was 1.16 fold enrichment (6-mer frequency, TF over GST control) and the binding signal (CRX) was 1.22 fold enrichment (6-mer frequency, TF over GST control). The binding signal (ETV1) was 1.24 fold enrichment (6-mer frequency, TF over GST control).
